Data from the supplement of paper PMC8728848.
This is one part of a sample in which the strongest signals are shown more often than they occur.

B1: LSectin (Mus musculus), Q8BNX1 (protein)
chain: MNTGEYNKLGSAIEEVSRGQLGRWECYKQRLFFLVLALLVATVLWALILSTLLSSASSKLRVLLSHQDLLRTNASEQKMTLSSLKDDIGACRNCCSVTKAQLQTTLAEFKDIQAKLMEQESILKELQERVTQDLAKASRDRENIRSELFQALEAVKRQNSSCEQCPPSWLPFQGSCYYFSETQATWDTAQSYCGGQGAHLVIVRGLNEQGFLSQHTRGRGYWLGLRAVRHLNKIQGYRWVDGASLNFSHWNSGEPNDSRGHEDCIMMLHSGLWNDAPCTNERDGWICEKRSSCY
B2: CLEC-1 (Homo sapiens), Q9NZH3 (protein)
chain: MQAKYSSTRDMLDDDGDTTMSLHSQASATTRHPEPRRTEHRAPSSTWRPVALTLLTLCLVLLIGLAAWGLLFFQYYQLSNTGQDTISQMEERLGNTSQELQSLQVQNIKLAGSLQHVAEKLCRELYNKAGAHRCSPCTEQWKWHGDNCYQFYKDSKSWEDCKYFCLSENSTMLKINKQEDLEFAASQSYSEFFYSYWTGLLRPDSGKAWLWMDGTPFTSELFHIIIDVTSPRSRDCVAILNGMIFSKDCKELKRCVCERRAGMVKPESLHVPPETLGEGD

Key:
Assay in all cases: glycan array binding signal (z-score within array); higher = stronger binding
Details in all cases: glycan notation: IUPAC condensed, linker removed
[1] = target: Neu5Ac(a2-3)Gal(b1-4)[Fuc(a1-3)]GlcNAc(b1-6)[Neu5Ac(a2-3)Gal(b1-3)]GalNAc
In short: (§1)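 The Consortium for Functional Glycomics database supplied 3228 glycan arrays, of which those lacking an available protein sequence were dropped. The binding signal, a within-array Z-score, was averaged across arrays of the same protein sequence and across linkers. Negative scores can be read as non-binding.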

Neu5Ac(a2-6)Gal = target: Neu5Ac(a2-6)Gal
In short: as §1

[2] = target: Neu5Ac(a2-6)Gal(b1-3)GlcNAc(b1-3)[Gal(b1-4)GlcNAc(b1-6)]Gal(b1-4)Glc
In short: as §1

[3] = target: Neu5Ac(a2-6)Gal(b1-4)GlcNAc(b1-2)Man(a1-6)[GlcNAc(b1-2)Man(a1-3)]Man(b1-4)GlcNAc(b1-4)GlcNAc
In short: as §1

[4] = target: Neu5Ac(a2-6)Gal(b1-4)GlcNAc(b1-3)Gal(b1-4)GlcNAc(b1-3)Gal(b1-4)GlcNAc
In short: as §1

[5] = target: Neu5Ac(a2-6)GalNAc(b1-4)GlcNAc
In short: as §1

[6] = target: Neu5Ac(a2-6)GlcNAc(b1-4)GlcNAc
In short: as §1

[7] = target: Neu5Ac(a2-8)Neu5Ac(a2-3)Gal(b1-4)Glc
In short: as §1

[8] = target: Neu5Ac9Ac(a2-6)Gal(b1-4)GlcNAc
In short: as §1

[9] = target: Neu5Gc(a2-3)Gal(b1-4)GlcNAc
In short: as §1

[10] = target: Fuc(a1-2)Gal(b1-3)GlcNAc(b1-2)Man(a1-3)[Fuc(a1-2)Gal(b1-3)GlcNAc(b1-2)Man(a1-6)]Man(b1-4)GlcNAc(b1-4)GlcNAc
In short: as §1

[11] = target: Fuc(a1-2)[Gal(a1-4)]Gal(b1-4)GlcNAc
In short: as §1

[12] = target: Fuc(a1-3)[Gal(b1-4)]GlcNAc(b1-4)Gal(b1-4)[Fuc(a1-3)]GlcNAc(b1-4)Gal(b1-4)[Fuc(a1-3)]GlcNAc
In short: as §1

Gal(a1-3)Gal = target: Gal(a1-3)Gal
In short: as §1

[13] = target: Gal(a1-3)Gal(b1-3)GlcNAc(b1-2)Man(a1-3)[Gal(a1-3)Gal(b1-3)GlcNAc(b1-2)Man(a1-6)]Man(b1-4)GlcNAc(b1-4)GlcNAc
In short: as §1

[14] = target: Gal(a1-4)Gal(b1-4)GlcNAc(b1-2)Man(a1-3)[Gal(a1-4)Gal(b1-4)GlcNAc(b1-2)Man(a1-6)]Man(b1-4)GlcNAc(b1-4)GlcNAc
In short: as §1

Gal(b1-2)Gal = target: Gal(b1-2)Gal
In short: as §1

[15] = target: Gal(b1-3)[GlcNAc(b1-6)]GalNAc
In short: as §1

[16] = target: Gal(b1-4)GlcNAc(b1-2)Man(a1-3)Man(b1-4)GlcNAc(b1-4)GlcNAc
In short: as §1

[17] = target: Gal(b1-4)GlcNAc(b1-2)Man(a1-3)[Gal(b1-4)GlcNAc(b1-2)Man(a1-6)]Man(b1-4)GlcNAc(b1-4)GlcNAc
In short: as §1

[18] = target: Gal(b1-4)GlcNAc(b1-2)Man(a1-3)[GlcNAc(b1-2)Man(a1-6)]Man(b1-4)GlcNAc(b1-4)GlcNAc
In short: as §1

[19] = target: Gal(b1-4)GlcNAc(b1-2)Man(a1-3)[Man(a1-6)]Man(b1-4)GlcNAc(b1-4)GlcNAc
In short: as §1

[20] = target: Gal(b1-4)GlcNAc(b1-3)GalNAc
In short: as §1

Gal3S(b1-3)GalNAc = target: Gal3S(b1-3)GalNAc
In short: as §1

Gal3S6S(b1-4)GlcNAc6S = target: Gal3S6S(b1-4)GlcNAc6S
In short: as §1

Gal6S(b1-4)GlcNAc6S = target: Gal6S(b1-4)GlcNAc6S
In short: as §1

GalNAc(a1-3)Gal = target: GalNAc(a1-3)Gal
In short: as §1

[21] = target: GlcNAc(a1-4)Gal(b1-3)GlcNAc
In short: as §1

[22] = target: GlcNAc(a1-4)Gal(b1-4)GalNAc
In short: as §1

[23] = target: GlcNAc(a1-4)Gal(b1-4)GlcNAc
In short: as §1

[24] = target: GlcNAc(a1-6)Gal(b1-4)GlcNAc
In short: as §1

[25] = target: Man(a1-3)[Man(a1-6)]Man(a1-6)[Man(a1-2)Man(a1-3)]Man(b1-4)GlcNAc(b1-4)GlcNAc
In short: as §1

[26] = target: Neu5Ac(a2-3)Gal(b1-4)GlcNAc(b1-6)[Neu5Ac(a2-3)Gal(b1-3)]GalNAc
In short: as §1

[27] = target: Neu5Ac(a2-3)Gal(b1-4)[Fuc(a1-3)]GlcNAc(b1-3)GalNAc
In short: as §1

[28] = target: Neu5Ac(a2-3)Gal6S(b1-4)GlcNAc
In short: as §1

Neu5Ac(a2-3)GalNAc = target: Neu5Ac(a2-3)GalNAc
In short: as §1

Neu5Ac(b1-6)GalNAc = target: Neu5Ac(b1-6)GalNAc
In short: as §1

Neu5Gc(a2-6)GalNAc = target: Neu5Gc(a2-6)GalNAc
In short: as §1

| Binder | glycan array binding signal (z-score) [1] | glycan array binding signal (z-score) (Neu5Ac(a2-6)Gal) | glycan array binding signal (z-score) [2] | glycan array binding signal (z-score) [3] | glycan array binding signal (z-score) [4] | glycan array binding signal (z-score) [5] | glycan array binding signal (z-score) [6] | glycan array binding signal (z-score) [7] | glycan array binding signal (z-score) [8] | glycan array binding signal (z-score) [9] | glycan array binding signal (z-score) [10] | glycan array binding signal (z-score) [11] | glycan array binding signal (z-score) [12] | glycan array binding signal (z-score) (Gal(a1-3)Gal) | glycan array binding signal (z-score) [13] | glycan array binding signal (z-score) [14] | glycan array binding signal (z-score) (Gal(b1-2)Gal) | glycan array binding signal (z-score) [15] | glycan array binding signal (z-score) [16] | glycan array binding signal (z-score) [17] | glycan array binding signal (z-score) [18] | glycan array binding signal (z-score) [19] | glycan array binding signal (z-score) [20] | glycan array binding signal (z-score) (Gal3S(b1-3)GalNAc) | glycan array binding signal (z-score) (Gal3S6S(b1-4)GlcNAc6S) | glycan array binding signal (z-score) (Gal6S(b1-4)GlcNAc6S) | glycan array binding signal (z-score) (GalNAc(a1-3)Gal) | glycan array binding signal (z-score) [21] | glycan array binding signal (z-score) [22] | glycan array binding signal (z-score) [23] | glycan array binding signal (z-score) [24] | glycan array binding signal (z-score) [25] | glycan array binding signal (z-score) [26] | glycan array binding signal (z-score) [27] | glycan array binding signal (z-score) [28] | glycan array binding signal (z-score) (Neu5Ac(a2-3)GalNAc) | glycan array binding signal (z-score) (Neu5Ac(b1-6)GalNAc) | glycan array binding signal (z-score) (Neu5Gc(a2-6)GalNAc) |
| --- | --- | --- | --- | --- | --- | --- | --- | --- | --- | --- | --- | --- | --- | --- | --- | --- | --- | --- | --- | --- | --- | --- | --- | --- | --- | --- | --- | --- | --- | --- | --- | --- | --- | --- | --- | --- | --- | --- |
| B1 | -0.181 | -0.118 | -0.187 | 4.19 | -0.182 | 3.69 | -0.18 | -0.158 | -0.16 | -0.156 | – | – | – | – | – | – | – | – | – | – | – | – | – | – | – | – | – | – | – | – | – | – | – | – | – | – | – | – |
| B2 | – | – | – | – | -0.43 | – | – | – | – | – | 6.09 | -0.046 | 0.063 | -0.376 | 3.16 | 5.92 | -0.482 | -0.033 | 1.79 | 0.112 | -0.583 | 11 | -0.261 | -0.341 | 3.17 | 0.66 | -0.34 | -0.516 | -0.035 | 2.86 | 2.11 | 0.433 | -0.142 | 2.82 | -0.086 | -0.178 | -0.392 | -0.297 |
